From PubChem BioAssay AID651687 (Broad Institute, 2012)
Several values for one entry are separate records, joined by “and”; a condition that tells them apart may be missing. Equal values may be shown once. The campaign covered roughly 350,000 compounds. About 600 (0.17%) were called active.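 How the source made its calls: active means every replicate shows inhibition of at least 40%; inconclusive means mean inhibition at least 40% but some replicate below; inactive means the rest.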 The full list was thinned out, with actives kept by preference.

Experiment: inhibitors of PGC1a acetylation signal, primary screen, cell-based, U2OS, AlphaScreen, inhibitor mode (AID 651687);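 further: 0% = neutral control wells and 100% = positive control wells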
Conditions: AlphaScreen anti-acetyl-lysine, at 15.6 µM, stronger effect = higher value, with virally co-expressed GCN5 acetyltransferase

inhibition, active:
CC[C@H]1CN2CCc3cc(OC)c(OC)cc3[C@@H]2C[C@@H]1C[C@H]1NCCc2cc(OC)c(OC)cc21 83.7%
Cc1ccc(-c2c[n+](CC(=O)Nc3ccccc3)c3n2CCC3)cc1 43.3%
CC/C(=N\NC(=O)c1ccccc1Cl)c1ccc(Br)s1 82.8%
N=C1C(c2nc3ccccc3s2)=C(O)CN1NC(=O)c1ccc([N+](=O)[O-])cc1 100%
COc1ccc(NC(=O)/C(Cl)=C(/Cl)S(=O)Cc2ccc(C)cc2)cn1 (stereo unspecified) 69.3%

inhibition, inactive:
Cc1noc(C)c1NC(=O)Nc1ccc2c(c1)C(=O)N([C@@H](C)CO)C[C@H](C)[C@@H](CN(C)C(=O)Nc1ccccc1)O2 -6.84%
C[C@H]1CN([C@@H](C)CO)C(=O)c2cc(C#CC3CCCCC3)cnc2O[C@@H]1CN(C)C(=O)Cc1ccccn1 -16.1%
C[C@@H]1CN([C@H](C)CO)C(=O)c2cc(NS(=O)(=O)c3cn(C)cn3)ccc2O[C@@H](C)CCCCO[C@@H]1CN(C)C(=O)CCC(F)(F)F -2.59%
Cc1noc(C)c1NC(=O)N(C)C[C@@H]1OCCCC[C@H](C)Oc2ccc(NS(=O)(=O)c3c(C)noc3C)cc2C(=O)N([C@@H](C)CO)C[C@@H]1C -1.1%
CN(C)C(=O)c1ccc(-c2ccc(C3[C@@H]4CN(C(=O)Nc5ccccc5)C[C@H]3N4)cc2)cc1 (stereo partly specified) -6.33%
CO[C@@H]1CN(C)C(=O)c2ccc(NC(=O)c3ccccn3)cc2OC[C@@H](C)N(C(=O)C2CCCCC2)C[C@H]1C -2.25%
O=C(Nc1ncccc1O)c1ccc(C(=O)c2ccccc2)cc1 5.14%
Cc1noc(C)c1NC(=O)N(C)C[C@H]1OCCCC[C@H](C)Oc2ccc(NC(=O)Cc3ccccc3)cc2C(=O)N([C@H](C)CO)C[C@@H]1C 0.037%
COc1cc(NC(=O)c2cncc(-c3ccc(C#N)cc3)c2)cc(C(=O)Nc2cccc(C(F)(F)F)c2)c1 4.55% and 7.38%
C[C@@H]1CN([C@@H](C)CO)C(=O)c2cccc(NC(=O)c3ccc(-c4nccs4)cc3)c2O[C@H]1CN(C)C(=O)Nc1ccccc1 -1.84%
C[C@@H]1CN([C@H](C)CO)C(=O)c2cc(NC(=O)Nc3ccc(F)cc3)ccc2O[C@@H](C)CCCCO[C@@H]1CN(C)S(=O)(=O)c1cn(C)cn1 -2.5%
O=C(Nc1ccc2ccccc2c1[N+](=O)[O-])c1ccccc1 14%
CN1CCN(C(=O)C[C@H]2CC[C@H]3[C@@H](COC[C@H](O)CN3CC3CCOCC3)O2)CC1 0.0455%
C[C@@H]1CN([C@H](C)CO)S(=O)(=O)c2ccc(C#CC3CCCC3)cc2O[C@@H]1CN(C)Cc1ccccc1C(=O)O -5.77%
CC(C)NC(=O)Nc1ccc2c(c1)C(=O)N([C@@H](C)CO)C[C@H](C)[C@H](CN(C)S(=O)(=O)c1ccc(Cl)cc1)OCCCC[C@H](C)O2 -18.6%
C[C@@H]1CN([C@@H](C)CO)C(=O)c2cc(NC(=O)c3ccncc3)ccc2O[C@@H]1CN(C)S(C)(=O)=O 6.79%
CCCNC(=O)N[C@H]1C=C[C@@H](CC(=O)NC2CCCCC2)O[C@H]1CO -18.5%
CO[C@@H]1CN(C)C(=O)c2cc(NC(=O)c3ccccc3F)ccc2OC[C@H](C)NC[C@@H]1C -5.95%
O=C(CC(F)(F)F)N1C[C@H]2[C@@H](c3ccccc31)[C@H](CO)N2C(=O)Cc1cccnc1 0.596%
N#Cc1ccc(-c2ccc3c(c2)[C@H]2[C@H](CCN2Cc2ccc4c(c2)OCO4)[C@@H](CO)N3)cc1 -7%
CCS(=O)(=O)NCC[C@H]1CC[C@@H](NC(=O)Nc2cc(Cl)cc(Cl)c2)[C@@H](CO)O1 -5.94%
Cc1[nH]c2ccc(C(=O)N3CCN(C)CC3)cc2c1C 1.27%
C[C@@H]1CN([C@H](C)CO)C(=O)c2cccc(NS(=O)(=O)c3cn(C)cn3)c2O[C@@H]1CN(C)Cc1ccc(C(F)(F)F)cc1 -1.87%
CN1c2ccc(-c3cccc(F)c3)cc2[C@H]2[C@H](CCN2C(=O)c2cccc(F)c2)[C@H]1CO -7.12%
CCNC(=O)C[C@@H]1CC[C@@H]2[C@H](COc3ccc(NC(=O)Nc4cccc(C)c4)cc3C(=O)N2C)O1 0.938%
C[C@@H]1CN([C@H](C)CO)C(=O)c2cc(C#Cc3cccc(F)c3)cnc2O[C@H]1CN(C)Cc1ccccn1 -11.1%
O=C(O)c1ccc2c(=O)n3c(nc2c1)/C(=C/c1ccc(Cl)c([N+](=O)[O-])c1)CC3 12.5%
COc1ccc(NC(=O)CN2C(=O)NC(C)(c3ccccc3)C2=O)cn1 (stereo unspecified) 0.857%
C[C@@H]1CN([C@H](C)CO)C(=O)c2cc(NC(=O)c3ccccc3)ccc2O[C@@H](C)CCCCO[C@H]1CN(C)C(=O)c1ccncc1 8.37%
Cc1cc2c(c(=O)n1C)C(C(C)C)C(C#N)=C(N)O2 (stereo unspecified) 8.23%
COc1ccc(-c2ccc(CCC(=O)O)n2-c2ccc(O)cc2)cc1 1.05%
C[C@@H]1CN([C@@H](C)CO)C(=O)c2cc(NC(=O)Nc3ccc4c(c3)OCO4)ccc2O[C@@H](C)CCCCO[C@H]1CN(C)C(=O)Nc1ccc(C(F)(F)F)cc1 -7.26%
CCN1[C@@H]2Cn3c(ccc(-c4cccnc4)c3=O)[C@H]1[C@@H](C(=O)NC1CCCCC1)[C@@H]2CO 1.27%
COc1ccc(NS(=O)(=O)c2ccc(F)cc2F)cn1 0.335%
Cc1cc(C(=O)Nc2cccc3c2O[C@@H](CN(C)S(=O)(=O)c2ccc(F)cc2)[C@@H](C)CN([C@H](C)CO)C3=O)n(C)n1 4.7%
Cc1ccc(C)n1NC(=O)c1ccc([N+](=O)[O-])cc1 2.46%
CO[C@@H]1CN(C)C(=O)c2ccc(NS(=O)(=O)c3c(C)noc3C)cc2OC[C@H](C)NC[C@@H]1C 14.4%
C[C@H](CO)N1C[C@H](C)[C@@H](CN(C)Cc2ccc(C(F)(F)F)cc2)Oc2ccc(NC(=O)Cn3cnnn3)cc2CC1=O 6.38%
C[C@H](CO)N1C[C@H](C)[C@H](CN(C)S(=O)(=O)c2cn(C)cn2)Oc2c(NC(=O)c3ccncc3)cccc2C1=O -3.09%
C[C@@H](O)C#Cc1ccc([C@H]2[C@H](CO)N3CCCCN(C(=O)c4ccc(F)cc4)C[C@@H]23)cc1 -2.34%
CCCN1C[C@@H](C)[C@@H](OC)CN(C)C(=O)c2cc(NC(=O)c3ccccc3)ccc2OC[C@H]1C -3.59%
O=C(Nn1cnnc1)c1ccc([N+](=O)[O-])cc1 -2.58%
C[C@@H](NC(=O)C[C@@H]1CC[C@@H]2[C@H](COC[C@@H](O)CN2C(=O)Nc2cccc(F)c2)O1)c1ccccc1 0.238%
CO[C@H]1CN(C)C(=O)c2ccc(NC(=O)C3CC3)cc2OC[C@H](C)N(Cc2ccncc2)C[C@@H]1C -7.97%
C[C@@H]1CN([C@H](C)CO)C(=O)c2cc(NC(=O)C3CCCCC3)ccc2O[C@@H](C)CCCCO[C@H]1CN(C)S(C)(=O)=O 6.77%
C[C@@H]1CN([C@H](C)CO)C(=O)c2cc(NC(=O)c3ccccc3)ccc2O[C@@H](C)CCCCO[C@H]1CN(C)S(=O)(=O)c1ccccc1 0.633%
COc1ccc(S(=O)(=O)N(C)C[C@H]2Oc3ccc(NS(C)(=O)=O)cc3C(=O)N([C@H](C)CO)C[C@H]2C)cc1 -5.85%
Cc1ccc(S(=O)(=O)NC[C@H]2CC[C@@H]3[C@@H](CN3Cc3ccccc3C(=O)O)O2)cc1 -6.11%
Cc1ccccc1-c1ccc([C@H]2[C@@H](CO)N3C(=O)CN(C(=O)c4ccncc4)C[C@H]23)cc1 -5.89%
COc1ccc2c3c([nH]c2c1)[C@H](CO)N(Cc1ccccc1OC)CC31CCN(S(=O)(=O)c2ccccc2)CC1 8.15%
COc1ccc(NC(=O)N2CC(=O)N3[C@H](CO)[C@@H](c4ccc(-c5ccc(C)cc5)cc4)[C@H]3C2)cc1 5.16%
CO[C@H](C(=O)N(C)C[C@@H]1OCc2ccccc2-c2c(n(C)c3ccccc23)C(=O)N([C@@H](C)CO)C[C@H]1C)c1ccccc1 -1.42%
C/C=C/c1ccccc1[C@@H]1[C@@H](C#N)N(C(=O)Cc2ccccn2)[C@H]1CO -0.046%
CCCN1C[C@@H](C)[C@H](OC)CN(C)C(=O)c2cc(NC(=O)CC)ccc2OC[C@@H]1C 3.35%
Cc1ccc(S(=O)(=O)Nc2ccc3c(c2)C(=O)N([C@@H](C)CO)C[C@H](C)[C@@H](CN(C)Cc2ccc4c(c2)OCO4)O3)cc1 1.59%
C[C@@H]1CCCCO[C@@H](CN(C)C(=O)CCCN(C)C)[C@H](C)CN([C@@H](C)CO)C(=O)c2cc(NC(=O)Nc3ccccc3)ccc2O1 20%
CN1C(=O)c2cc(NC(=O)C3CCOCC3)ccc2OC[C@@H]2O[C@@H](CC(=O)NCC3CC3)CC[C@@H]21 4.15%
Clc1ccc(C[n+]2cc(-c3ccccc3)n3c2CCC3)cc1 -17.2%
CO[C@@H]1CN(C)C(=O)c2ccc(NC(=O)NC(C)C)cc2OC[C@H](C)N(Cc2ccc(-c3ccccn3)cc2)C[C@H]1C -3.93%
CCOC(=O)c1ccc2[nH]c3c(c2c1)CCCC3NC=O (stereo unspecified) 5%
C[C@H](CO)N1C[C@H](C)[C@H](CN(C)Cc2ccc(C(=O)O)cc2)Oc2ccc(NC(=O)NC3CCCCC3)cc2C1=O 6.53%
